Assay in all cases: NCI-60 one-dose screen, 48 h (100 = growth as untreated, 0 = no growth, -100 = all killed)
What all share (conditions): 10 µM unless noted

The test system of assay [1] is SK-MEL-2 melanoma.
The subject of assay [2] is EKVX NSCLC.
Assay [3] concerns SN12C renal.
Assay [4] concerns UO-31 renal.
The subject of assay [5] is TK-10 renal.
Assay [6] deals with ACHN renal.
Assay [7] deals with CAKI-1 renal.
The test system of assay [8] is A498 renal.
In assay [9] the test system is CCRF-CEM leukemia.
The subject of assay [10] is MOLT-4 leukemia.
The subject of assay [11] is SR leukemia.
The test system of assay [12] is RPMI-8226 leukemia.
Assay [13] concerns OVCAR-8 ovarian.
The subject of assay [14] is OVCAR-5 ovarian.
Assay [15] deals with OVCAR-4 ovarian.
In assay [16] the test system is SK-OV-3 ovarian.
The test system of assay [17] is IGROV1 ovarian.
The test system of assay [18] is OVCAR-3 ovarian.
Assay [19] relates to HS 578T breast.
Assay [20] deals with NCI/ADR-RES ovarian.

The results in this text go back to PubChem BioAssay (NCI).

The structures appear in SMILES notation. The panel holds about 83,000 compounds, 20% with a hit somewhere; the sample as a whole holds those more often.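 Results are percent growth after 48 hours of single-concentration exposure. 100 means growth as in untreated cells, lower positive values show inhibition; negative values down to -100 show cell death.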 Unmarked numbers belong to inactive results. The source made the active and inactive calls. The calls were made as follows: active = growth percent below 10; inactive = the rest.

Consider `COc1cc(CNC(=O)C[C@H](C)CCC=C(C)C)ccc1OCc1cn(-c2ccc(Br)cc2)nn1`, for which the growth is 78% in [1]; 79% in [2]; 71.6% in assay [3]; 62.9% in [4]; 109% in assay [5]; 56.4% in assay [6]. Also, the growth in assay [7] was 28.8%; in [8], 105%; in [9] it was 61.1%; in assay [10], 70%; in [11], 63.8%; in [12], 69.3%. In addition, the growth is 47.5% in assay [13]; 105% in assay [14]; 49.5% in assay [15]; 64% in assay [16]; 89.9% in assay [17]; 105% in assay [18]. The growth in assay [19] was 73.8%; in [20], 52.1%.
With `COc1ccc(/C=C/c2nc3ccccc3n3c(-c4cccc([N+](=O)[O-])c4)nnc23)cc1`, the growth in [1] was -60.3% (active); in assay [2], -52% (active); in [3] it was -72.2% (active); in assay [4], -90.3% (active); in [5], -47.3% (active); in [6], -97.5% (active). Also, the growth is -91.1% (active) in [7]; 75.7% in [8]; -14.9% (active) in assay [9]; -36.5% (active) in assay [10]; -33.3% (active) in assay [11]; -18.3% (active) in assay [12]. Also, the growth in assay [13] was -43.6% (active); in assay [14], -59.9% (active); in assay [15], -14.6% (active); in [16], 25.6%; in [17] it was -69% (active); in [18] it was -77.4% (active). The growth in assay [19] is 12%; in assay [20], -27% (active).
Regarding `CC1=C(C)C(=O)C(NCCN2CCOCC2)=C(Br)C1=O`, the growth in assay [1] is 68.9%; in assay [2], 46.4%; in assay [3], 52%; in assay [4], 44.7%; in assay [5] it was 150%; in [6], 62.3%. Also, the growth was 45.3% in assay [7]; 124% in [8]; -21% (active) in assay [9]; 0.284% (active) in [10]; 55.9% in assay [11]; 58.6% in assay [12]. Further, the growth in [13] is 16.3%; in assay [14], 4% (active); in [15] it was -67.4% (active); in [16], 87.5%; in assay [17], 31.4%; in assay [18] it was -26.9% (active). Further, the growth in [19] is 60.4%; in [20] it was 86.4%.
In the case of `Nc1nnc(CS(=O)(=O)c2ccccc2)s1`, the growth in assay [1] was 113%; in [2], 103%; in assay [3], 106%; in [4], 77.1%; in assay [5], 98.7%; in assay [6] it was 104%. The growth in [7] was 88.8%; in [8] it was 137%; in [9], 102%; in [10], 103%; in [11], 108%; in assay [12], 103%. Further, the growth in assay [13] is 97.4%; in [14], 109%; in assay [15], 121%; in assay [16] it was 104%; in assay [17], 101%; in assay [18], 104%. In addition, the growth was 86% in [19] and 104% in [20].
As for `C=CC(=O)N1CCN(c2ccc3nc4c(nc3c2C(F)(F)F)C(=O)c2ncccc2C4=O)CC1`, the growth in [1] was 39.8%; in [2] it was 30.4%; in [3], -44% (active); in assay [4] it was 35.7%; in assay [5], 111%; in assay [6] it was 28.3%. Besides, the growth was 36% in assay [7]; 134% in assay [8]; -17.5% (active) in assay [9]; -37.8% (active) in assay [10]; 33.2% in assay [11]; -20.2% (active) in assay [12]. The growth in assay [13] is -9.34% (active); in [14] it was 2.97% (active); in assay [15], -96.4% (active); in assay [16], 91.1%; in assay [17], -42.6% (active); in assay [18], -15.3% (active). The growth in assay [19] is 75.8%; in [20], 47.5%.
For `COc1cc(/C=C/C(=O)c2cnn(-c3cc(=O)[nH]c4ccc(Br)cc34)c2C)cc(OC)c1OC`, the growth was -59.6% (active) in assay [1]; -57.8% (active) in assay [2]; -7.58% (active) in assay [3]; -80.7% (active) in assay [4]; 1.77% (active) in [5]; -34.9% (active) in assay [6]. Also, the growth in assay [7] is -4.42% (active); in [8], 6.24% (active); in [9], -19.6% (active); in [10], -12.3% (active); in assay [11], -15.2% (active); in assay [12], -23.7% (active). The growth was 7.35% (active) in assay [13]; -68% (active) in [14]; 25.6% in [15]; 19.5% in assay [16]; -59.8% (active) in assay [17]; -59.1% (active) in [18]. Moreover, the figures for the growth in [19] and in assay [20] were 54.1% and -26.8% (active), respectively.
`CCCCCCCCc1ccc(C(=O)Nc2ccc(C)cc2C(=O)O)cc1`: the growth was 94.8% in assay [1]; 77.5% in [2]; 89.5% in assay [3]; 76.3% in [4]; 103% in assay [5]; 69.4% in [6]. Also, the growth in [7] was 85.4%; in assay [8] it was 109%; in assay [9] it was 53.9%; in assay [10], 75.3%; in [11], 90%; in [12], 63.5%. The growth is 94.1% in assay [13]; 109% in assay [14]; 99.8% in assay [15]; 100% in [16]; 83.9% in [17]; 94% in assay [18]. Besides, the growth in assay [19] is 105%; in [20], 94.1%.
For `COc1ccc2c(c1)C(Sc1ccc(Br)cc1)c1c(nc(N)c(C#N)c1N)O2` (stereo not given), the growth in [1] is 94.3%; in assay [2], 67%; in assay [3], 77.1%; in assay [4] it was 43.7%; in assay [5], 108%; in assay [6], 79.7%. Besides, the growth was 80.3% in assay [7]; 103% in [8]; 9.55% (active) in assay [9]; 55% in assay [10]; 46.5% in assay [11]; 87.1% in assay [12]. The growth in assay [13] is 87%; in assay [14], 113%; in [15], 92.4%; in [16], 98.1%; in assay [17], 59.1%; in [18], 114%. Besides, the values for the growth in [19] and in assay [20] were 88.8% and 86.5%, respectively.
